PubChem BioAssay (NCI)
Where “and” joins values, the source holds several entries; their conditions need not be identical. Equal values may be shown once. Compounds without any hit were thinned out: in the full panel of roughly 83,000, 20% have a hit.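 Values shown are percent growth following 48 h exposure of cells in 96-well plates to a single concentration of compound; below 10 was considered active.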 Calls of active or inactive are those of the source.

What was measured:
Test in all cases: NCI-60 one-dose screen, 48 h (100 = growth as untreated, 0 = no growth, -100 = all killed)
Conditions in all cases: 10 µM unless noted
NCI-H23 lung = system: NCI-H23 lung
NCI-H226 lung = system: NCI-H226 lung
NCI-H322M lung = system: NCI-H322M lung
HOP-62 NSCLC = system: HOP-62 NSCLC
NCI-H460 lung = system: NCI-H460 lung
HOP-92 NSCLC = system: HOP-92 NSCLC
NCI-H522 lung = system: NCI-H522 lung
A549/ATCC NSCLC = system: A549/ATCC NSCLC
786-0 renal = system: 786-0 renal
COLO 205 colon = system: COLO 205 colon
DU-145 prostate = system: DU-145 prostate
K-562 leukemia = system: K-562 leukemia
MALME-3M melanoma = system: MALME-3M melanoma
MDA-MB-231 breast = system: MDA-MB-231 breast
RXF 393 renal = system: RXF 393 renal
SF-268 CNS = system: SF-268 CNS
SF-295 CNS = system: SF-295 CNS
SF-539 CNS = system: SF-539 CNS
UACC-257 melanoma = system: UACC-257 melanoma
M14 melanoma = system: M14 melanoma

Structure (SMILES): CN(C)CCC(=O)c1ccc(Cl)cc1
- growth (NCI-H23 lung): 109% (inactive) and 86.8% (inactive)
- growth (NCI-H226 lung): 99.3% (inactive) and 110% (inactive)
- growth (NCI-H322M lung): 110% (inactive) and 116% (inactive)
- growth (HOP-62 NSCLC): 112% (inactive) and 115% (inactive)
- growth (NCI-H460 lung): 113% (inactive) and 114% (inactive)
- growth (HOP-92 NSCLC): 86.4% (inactive) and 124% (inactive)
- growth (NCI-H522 lung): 79.8% (inactive) and -84.6% (active)
- growth (A549/ATCC NSCLC): 109% (inactive) and 107% (inactive)
- growth (786-0 renal): 104% (inactive) and 106% (inactive)
- growth (COLO 205 colon): 121% (inactive) and 118% (inactive)
- growth (DU-145 prostate): 112% (inactive) and 133% (inactive)
- growth (K-562 leukemia): 110% (inactive) and 91.3% (inactive)
- growth (MALME-3M melanoma): 106% (inactive) and 122% (inactive)
- growth (MDA-MB-231 breast): 105% (inactive) and 107% (inactive)
- growth (RXF 393 renal): 110% (inactive) and 121% (inactive)
- growth (SF-268 CNS): 105% (inactive) and 107% (inactive)
- growth (SF-295 CNS): 117% (inactive) and 126% (inactive)
- growth (SF-539 CNS): 106% (inactive)
- growth (UACC-257 melanoma): 103% (inactive) and 104% (inactive)
- growth (M14 melanoma): 98.6% (inactive) and 109% (inactive)

Structure (SMILES): Cc1n[nH]c(=O)n(/N=C\c2c[nH]c3ccccc23)c1=O
- growth (NCI-H23 lung): 102% (inactive)
- growth (NCI-H226 lung): 103% (inactive)
- growth (NCI-H322M lung): 94.2% (inactive)
- growth (HOP-62 NSCLC): 96.1% (inactive)
- growth (NCI-H460 lung): 107% (inactive)
- growth (HOP-92 NSCLC): 84.2% (inactive)
- growth (NCI-H522 lung): 94.1% (inactive)
- growth (A549/ATCC NSCLC): 93.1% (inactive)
- growth (786-0 renal): 123% (inactive)
- growth (COLO 205 colon): 104% (inactive)
- growth (DU-145 prostate): 118% (inactive)
- growth (K-562 leukemia): 93.7% (inactive)
- growth (MALME-3M melanoma): 97% (inactive)
- growth (MDA-MB-231 breast): 123% (inactive)
- growth (RXF 393 renal): 96.3% (inactive)
- growth (SF-268 CNS): 99.6% (inactive)
- growth (SF-295 CNS): 102% (inactive)
- growth (SF-539 CNS): 104% (inactive)
- growth (UACC-257 melanoma): 104% (inactive)
- growth (M14 melanoma): 121% (inactive)

Structure (SMILES): CC(C)CNC(=O)c1ccccc1C(=O)NC1(C(=O)NCC(C)C)CCCC1
- growth (NCI-H23 lung): 100% (inactive) and 108% (inactive)
- growth (NCI-H226 lung): 99% (inactive) and 103% (inactive)
- growth (NCI-H322M lung): 112% (inactive) and 106% (inactive)
- growth (HOP-62 NSCLC): 102% (inactive) and 95.6% (inactive)
- growth (NCI-H460 lung): 108% (inactive) and 113% (inactive)
- growth (HOP-92 NSCLC): 117% (inactive)
- growth (NCI-H522 lung): 95.9% (inactive)
- growth (A549/ATCC NSCLC): 95.7% (inactive) and 107% (inactive)
- growth (786-0 renal): 107% (inactive) and 99% (inactive)
- growth (COLO 205 colon): 102% (inactive) and 121% (inactive)
- growth (DU-145 prostate): 111% (inactive) and 109% (inactive)
- growth (K-562 leukemia): 102% (inactive)
- growth (MALME-3M melanoma): 125% (inactive)
- growth (MDA-MB-231 breast): 109% (inactive) and 105% (inactive)
- growth (RXF 393 renal): 113% (inactive) and 130% (inactive)
- growth (SF-268 CNS): 104% (inactive)
- growth (SF-295 CNS): 111% (inactive) and 105% (inactive)
- growth (SF-539 CNS): 100% (inactive)
- growth (UACC-257 melanoma): 102% (inactive) and 106% (inactive)
- growth (M14 melanoma): 108% (inactive) and 102% (inactive)

Structure (SMILES): COc1cc(C(=O)c2ccc3c(c2)OCO3)cc(OC)c1OC
- growth (NCI-H23 lung): 49.2% (inactive) and 40.8% (inactive)
- growth (NCI-H226 lung): 52.4% (inactive) and 72.9% (inactive)
- growth (NCI-H322M lung): 41% (inactive) and 55.4% (inactive)
- growth (HOP-62 NSCLC): 38.8% (inactive) and 41.6% (inactive)
- growth (NCI-H460 lung): 14.3% (inactive) and 10.9% (inactive)
- growth (HOP-92 NSCLC): 37.9% (inactive) and 62.8% (inactive)
- growth (NCI-H522 lung): 44.6% (inactive) and -30.4% (active)
- growth (A549/ATCC NSCLC): 33.9% (inactive) and 34.9% (inactive)
- growth (786-0 renal): 56.2% (inactive) and 46% (inactive)
- growth (COLO 205 colon): 19.2% (inactive) and 20.8% (inactive)
- growth (DU-145 prostate): 10.4% (inactive) and 27.7% (inactive)
- growth (K-562 leukemia): 10.7% (inactive)
- growth (MALME-3M melanoma): 14.5% (inactive) and 34.1% (inactive)
- growth (MDA-MB-231 breast): 53.2% (inactive) and 47.4% (inactive)
- growth (RXF 393 renal): 28.3% (inactive) and 4.22% (active)
- growth (SF-268 CNS): 37.3% (inactive) and 40.6% (inactive)
- growth (SF-295 CNS): 9.91% (active) and 9.21% (active)
- growth (SF-539 CNS): 18.4% (inactive) and -1.47% (active)
- growth (UACC-257 melanoma): 18.6% (inactive) and 49.4% (inactive)
- growth (M14 melanoma): 21% (inactive) and 19.9% (inactive)

Structure (SMILES): O=C(N/N=C/c1ccccc1)N/N=C/c1ccccc1
- growth (NCI-H23 lung): 118% (inactive) and 101% (inactive)
- growth (NCI-H226 lung): 106% (inactive) and 78.9% (inactive)
- growth (NCI-H322M lung): 103% (inactive) and 116% (inactive)
- growth (HOP-62 NSCLC): 104% (inactive) and 117% (inactive)
- growth (NCI-H460 lung): 118% (inactive) and 95.1% (inactive)
- growth (HOP-92 NSCLC): 100% (inactive) and 90.3% (inactive)
- growth (NCI-H522 lung): 99.5% (inactive) and 106% (inactive)
- growth (A549/ATCC NSCLC): 102% (inactive) and 104% (inactive)
- growth (786-0 renal): 118% (inactive) and 116% (inactive)
- growth (COLO 205 colon): 109% (inactive) and 129% (inactive)
- growth (DU-145 prostate): 131% (inactive) and 109% (inactive)
- growth (K-562 leukemia): 95% (inactive)
- growth (MALME-3M melanoma): 94.4% (inactive) and 107% (inactive)
- growth (MDA-MB-231 breast): 106% (inactive)
- growth (RXF 393 renal): 107% (inactive) and 98.5% (inactive)
- growth (SF-268 CNS): 112% (inactive) and 100% (inactive)
- growth (SF-295 CNS): 92.4% (inactive) and 105% (inactive)
- growth (SF-539 CNS): 100% (inactive) and 98.3% (inactive)
- growth (UACC-257 melanoma): 90.3% (inactive) and 106% (inactive)
- growth (M14 melanoma): 123% (inactive) and 115% (inactive)

Structure (SMILES): Cn1c(=O)n(-c2ccc(C(C)(C)C#N)cc2)c2c3cc(-c4cnc5ccccc5c4)ccc3ncc21
- growth (NCI-H23 lung): 7.45% (active) and 15.4% (inactive)
- growth (NCI-H226 lung): 7.02% (active) and 9.42% (active)
- growth (NCI-H322M lung): 1.14% (active) and -0.589% (active)
- growth (HOP-62 NSCLC): 1.69% (active) and 3.34% (active)
- growth (NCI-H460 lung): 3.03% (active) and -9.04% (active)
- growth (HOP-92 NSCLC): -4.42% (active)
- growth (NCI-H522 lung): 2.87% (active) and -9.46% (active)
- growth (A549/ATCC NSCLC): 0.549% (active) and -9.22% (active)
- growth (786-0 renal): 0.54% (active) and -4.76% (active)
- growth (COLO 205 colon): -25% (active) and -3.99% (active)
- growth (DU-145 prostate): 15.3% (inactive) and 6.2% (active)
- growth (K-562 leukemia): 10.2% (inactive) and 10.6% (inactive)
- growth (MALME-3M melanoma): -14.1% (active) and -14.8% (active)
- growth (MDA-MB-231 breast): 19.3% (inactive) and 20% (inactive)
- growth (RXF 393 renal): -22.6% (active) and -17.3% (active)
- growth (SF-268 CNS): 11.2% (inactive) and 7.46% (active)
- growth (SF-295 CNS): -20.4% (active) and -4.51% (active)
- growth (SF-539 CNS): -30.1% (active) and -17.4% (active)
- growth (UACC-257 melanoma): -9.78% (active) and -14.4% (active)
- growth (M14 melanoma): 7.18% (active) and 0.962% (active)

Structure (SMILES): Nc1nc2ncc(CNc3ccc(C(=O)N[C@@H](CCc4nn[nH]n4)C(=O)O)cc3)nc2c(=O)[nH]1
- growth (NCI-H23 lung): 95.7% (inactive) and 95.5% (inactive)
- growth (NCI-H226 lung): 98.7% (inactive) and 93.8% (inactive)
- growth (NCI-H322M lung): 103% (inactive) and 102% (inactive)
- growth (HOP-62 NSCLC): 103% (inactive) and 92.1% (inactive)
- growth (NCI-H460 lung): 100% (inactive) and 101% (inactive)
- growth (HOP-92 NSCLC): 93.4% (inactive) and 78.5% (inactive)
- growth (NCI-H522 lung): 101% (inactive) and 84.6% (inactive)
- growth (A549/ATCC NSCLC): 106% (inactive) and 95.3% (inactive)
- growth (786-0 renal): 106% (inactive) and 109% (inactive)
- growth (COLO 205 colon): 107% (inactive) and 110% (inactive)
- growth (DU-145 prostate): 99.4% (inactive) and 110% (inactive)
- growth (K-562 leukemia): 90.7% (inactive)
- growth (MALME-3M melanoma): 96.9% (inactive) and 104% (inactive)
- growth (MDA-MB-231 breast): 110% (inactive) and 99.7% (inactive)
- growth (RXF 393 renal): 104% (inactive) and 96.3% (inactive)
- growth (SF-268 CNS): 98% (inactive) and 99.5% (inactive)
- growth (SF-295 CNS): 98.6% (inactive) and 100% (inactive)
- growth (SF-539 CNS): 91% (inactive) and 110% (inactive)
- growth (UACC-257 melanoma): 106% (inactive) and 91.8% (inactive)
- growth (M14 melanoma): 88% (inactive) and 98.6% (inactive)

Structure (SMILES): CN(C)c1ccc(C(=C2C=CC(=[N+](C)C)C=C2)c2ccccc2Cl)cc1
- growth (NCI-H23 lung): -52.2% (active) and -82.2% (active)
- growth (NCI-H226 lung): -41.3% (active) and -56.5% (active)
- growth (NCI-H322M lung): -7.26% (active) and 10.3% (inactive)
- growth (HOP-62 NSCLC): -43.7% (active) and -94.3% (active)
- growth (NCI-H460 lung): -60.8% (active) and -49.7% (active)
- growth (HOP-92 NSCLC): -78.2% (active) and -72% (active)
- growth (NCI-H522 lung): -57.4% (active) and -56.5% (active)
- growth (A549/ATCC NSCLC): -55.9% (active) and -34.5% (active)
- growth (786-0 renal): -88.2% (active) and -100% (active)
- growth (COLO 205 colon): -89.1% (active) and -90% (active)
- growth (DU-145 prostate): -97% (active)
- growth (K-562 leukemia): 7.59% (active)
- growth (MALME-3M melanoma): -56.3% (active) and -46.1% (active)
- growth (MDA-MB-231 breast): -36.9% (active) and -66.9% (active)
- growth (RXF 393 renal): -84.3% (active)
- growth (SF-268 CNS): -84.1% (active)
- growth (SF-295 CNS): -30.4% (active) and -25.8% (active)
- growth (SF-539 CNS): -58.9% (active) and -92.1% (active)
- growth (UACC-257 melanoma): -77.7% (active)
- growth (M14 melanoma): -62.8% (active) and -95.3% (active)
